# Test results as given in PubChem BioAssay AID1851 (National Center for Advancing Translational Sciences (NCATS), 2009).
# Several values for one entry are separate records, joined by “and”; a condition that tells them apart may be missing. Equal values may be shown once. Out of some 16,000 compounds screened, about 2,600 (16%) were called active. Inconclusive results (about 20%) are left out. Calls follow the shape of the dose curve; as a rule, active = well fitted curve in the direction sought with a large enough effect; inconclusive = small, poorly fitted or top-dose-only effect, or effect the other way; inactive = no such curve, though single readings can be large or run the other way. These entries were drawn from the full list. A structure can be active in one record and inactive in another.
# Target: Cytochrome P450 2D6 (Homo sapiens) (UniProt P10635)
# Experiment: Cytochrome panel assay with activity outcomes
# Details: recombinant CYP, pro-luciferin dealkylation, luminescence, p450-cyp2d6; series mostly up to 57.1 µM; activity, negative = inhibition: at the top concentration
# % is scaled to controls: 0 for no effect and ±100 for the full control effect.
# Sequence of Cytochrome P450 2D6 (Homo sapiens) (P10635 whole entry, looked up): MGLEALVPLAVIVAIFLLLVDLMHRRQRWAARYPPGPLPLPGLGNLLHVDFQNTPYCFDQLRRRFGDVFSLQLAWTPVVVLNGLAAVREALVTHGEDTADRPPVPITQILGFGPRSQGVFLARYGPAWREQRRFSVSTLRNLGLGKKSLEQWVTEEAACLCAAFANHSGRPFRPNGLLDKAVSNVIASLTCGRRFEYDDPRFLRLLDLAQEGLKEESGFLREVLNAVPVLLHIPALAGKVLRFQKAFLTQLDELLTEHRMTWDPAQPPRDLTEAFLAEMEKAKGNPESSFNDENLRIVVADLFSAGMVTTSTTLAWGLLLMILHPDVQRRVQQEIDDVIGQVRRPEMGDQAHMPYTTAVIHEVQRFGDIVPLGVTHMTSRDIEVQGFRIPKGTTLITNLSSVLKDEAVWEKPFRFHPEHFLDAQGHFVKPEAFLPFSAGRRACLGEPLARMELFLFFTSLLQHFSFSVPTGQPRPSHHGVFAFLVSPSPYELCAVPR
SMILES,AC50,"activity, negative = inhibition"
N=C(N)SCCCN,,-11.8% [at 11.4 µM] (inactive)
CC1(C)CC(=O)C2=C(C1)N(Cc1ccccc1)C(=O)C2(O)C(F)(F)F (stereo unspecified),,0.612% (inactive)
CNc1cc(NS(=O)(=O)c2ccc(N)cc2)nc(NC)n1,,-1.07% (inactive)
C1=C(CN2CCOCC2)COc2c1cccc2OC[C@@H]1CNCCO1,,3.78% (inactive)
CS(=O)(=O)N1CCC2(CC1)CN(c1ccncc1)C2,,8.73% (inactive)
Nc1ccc(S(=O)(=O)Nc2nccs2)cc1,,5.42% [at 25.6 µM] (inactive)
CC(=O)O[C@H]1C2=CO[C@H](C)[C@H]3[C@H]4C5=C([C@H](O)[C@H]6O[C@@H]6C5=O)[C@H](O[C@H]4C)[C@@]23C(=O)[C@H]2O[C@@H]21,,17.5% [at 11.4 µM] (inactive)
COCCn1c(=O)c(-c2cccs2)nc2cncnc21,,-11.4% (inactive)
C[C@@H](C(=O)O)[C@H]1C[C@]1(C)[C@H](NC(=O)OCc1ccccc1)c1ccccc1,,1.3% (inactive)
CC(C)(C)OC(=O)NCCc1nnc(SCC(=O)Nc2cccc(Cl)c2)o1,,-19.6% (inactive)
COc1cc(C2C(C(=O)OCCC#N)=C(C)NC3=C2S(=O)(=O)c2ccccc23)cc(OC)c1OC (stereo unspecified),,-6.84% (inactive)
NC(=O)OCC(COC(N)=O)c1ccccc1,0.794 µM (active),
Clc1ccccc1OCCCCN1CCCC1,11.2 µM (active),
O=C(O)/C(=C\c1ccc(O)cc1)c1cccc2ccccc12,,-6.42% [at 11.4 µM] (inactive)
CCOC(=O)N1CCN(C(=O)c2ccc3c(=O)n(-c4ccc(OC)cc4)c(=S)[nH]c3c2)CC1,,-7% (inactive)
O=C(c1ccco1)N(CCC(c1ccccc1)c1ccco1)Cc1ccco1 (stereo unspecified),,-23.7% (inactive)
CN(C)CCN1C(=O)C(O)=C(C(=O)c2cc3ccccc3o2)C1c1cccc(Br)c1 (stereo unspecified),,-8.66% (inactive)
Nc1ncnc2c1nc(Sc1ccc(Cl)cc1)n2[C@@H]1O[C@H]2COP(=O)(O)O[C@@H]2[C@H]1O,,-5.59% (inactive)
CN(C)Cc1ccccc1-c1cc(NCc2cccs2)ncn1,2 µM (active),
Clc1ccc(-c2cc3ccccc3[nH]2)cc1,,-18.3% (inactive)
COc1ccc(N2CCN(S(=O)(=O)c3ccc4c(c3)CCCC4)CC2)c([N+](=O)[O-])c1,,-12.9% (inactive)
COC(=O)c1nn(-c2ccccc2)c(-c2ccccc2)c1C(=O)c1ccccc1,,18.4% (inactive)
CC(=O)NS(=O)(=O)c1ccc(NC(=O)NC2CCCCC2)cc1,,-8.87% (inactive)

SMILES,AC50,"activity, negative = inhibition"
COc1ccc(C(=O)CN2C(=O)NC(C)(c3ccccc3)C2=O)cc1OC (stereo unspecified),,29.8% (inactive)
Cc1cc(Br)ccc1NCc1ccccn1,15.8 µM (active),
COc1ccc(NC(=S)Nc2ncccc2C)c(OC)c1,,-10.3% (inactive)
CN(CCO)c1nc(N)c2c(N)nc3c(c2c1C#N)CC(=O)N3C1CCCC1,,11.2% (inactive)
CCC(=O)Nc1ccc(C(=O)CSc2nnc(-c3ccc(O)cc3)n2CC2CCCO2)cc1OC (stereo unspecified),,2.81% (inactive)
C[n+]1ccc(/C=C/c2ccc(Br)cc2)cc1,,-25.3% (inactive)
CC(C)COC[C@H](CN(Cc1ccccc1)c1ccccc1)N1CCCC1,inactive and 15.8 nM (active),
O=C(O)COC(=O)Cc1ccccc1Nc1c(Cl)cccc1Cl,,-2.87% [at 25.6 µM] (inactive)
COc1ccc(-n2c(=O)c(C)nc3cnc(Nc4cccc(OC)c4)nc32)cc1,,-12.9% (inactive)
CSc1nnc(-c2cc3c(-c4ccccc4)nn(C)c3s2)n1C,,0.173% (inactive)
CCNc1ncc2nc(CCc3ccccc3)c(=O)n(CCOC)c2n1,0.398 µM (active),
C=CCC(NCc1ccco1)c1ccc(OC)cc1 (stereo unspecified),5.01 µM (active),
O=C(OCC(=O)c1ccc([N+](=O)[O-])cc1)/C(=C\c1ccc(Cl)cc1)NC(=O)c1ccccc1,14.1 µM (active),
Cc1nc(S(=O)(=O)c2cccc(Cl)c2)nc2c1CCC2,,-5.41% (inactive)
COCC(=O)N1CCC2(CC1)CN(Cc1cc(C(F)(F)F)cc(C(F)(F)F)c1)C2,,-9.81% (inactive)
O=CN1CCN(C[C@H](O)CN2CCCCC2)CC1,,9.19% [at 11.4 µM] (inactive)
COc1ccc(COC(=O)N/N=C(\C)CC(=O)Nc2c(C)cc(C)cc2C)cc1,,-17.7% (inactive)
CC(C)(Oc1ccc(Cl)cc1)C(=O)Nc1cccnc1,,-19.7% (inactive)
Clc1ccc(Cn2c(CN3CCCC3)nc3ccccc32)cc1,1.26 µM (active) and 794 nM (active),
O=C(Cn1cnc2c(oc3ccccc32)c1=O)NCc1ccco1,,5.8% (inactive)
COc1ccc2oc(C(=O)c3ccccc3)c(N)c2c1,,-15% (inactive)
COc1ccc(CC(=O)N2CCN(c3ccc(C4=NNC(=O)CC4C)cc3)CC2)cc1 (stereo unspecified),,-1.36% (inactive)
Cc1ccc(OCC(=O)Nc2ccc(Cl)cc2)c(-n2nc3ccccc3n2)c1,,-6.55% (inactive)
